Screening data from PubChem BioAssay.
DAX1 inh-1: inhibits human nuclear receptor DAX1; P51843; HEK293 Gal4-DAX1 luciferase reporter, luminescence; inhibition, % at 6.75 µM; hit rate 0.99% among 340,000;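 active = inhibition above the mean over all tested compounds plus 3 SD, cut at about 4.2% in these data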;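 also: inhibition shows as a rise in luminescence from relieved DAX1 repression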
Target sequence (P51843 207-470 limits assumed): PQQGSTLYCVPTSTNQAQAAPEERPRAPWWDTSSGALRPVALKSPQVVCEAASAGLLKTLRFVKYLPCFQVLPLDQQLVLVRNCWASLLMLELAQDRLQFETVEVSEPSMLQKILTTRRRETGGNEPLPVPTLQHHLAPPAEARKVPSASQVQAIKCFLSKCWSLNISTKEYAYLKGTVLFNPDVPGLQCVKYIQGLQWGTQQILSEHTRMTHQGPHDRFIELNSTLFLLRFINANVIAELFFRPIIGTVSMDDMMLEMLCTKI
ssDAF-12 act: activators of S. stercoralis DAF-12 nuclear receptor. HEK293 ssDAF-12/GRIP1 lit1-tk-luc reporter, luminescence; % of 3 µM dafachronic acid response. AID 652126. activation, % at 6.8 µM. hit rate 1% among 370,000;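 active = activation above the mean over all tested compounds plus 3 SD, cut at about 0.9% in these data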
DAX1 inh-2: inhibitors of DAX1 repression of SF-1 activated StAR promoter; hit rate 1.1% among 370,000; HEK293T StAR-luciferase reporter, SF-1/DAX-1 repression relief; inhibition, % at 6.8 µM;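 active = inhibition above the mean over all tested compounds plus 3 SD, cut at about 3.6% in these data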;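 also: higher inhibition means more luminescence from relief of DAX-1 repression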
hgDAF-12 ag: hgDAF-12 agonism, primary luciferase screen; HEK293 GAL4-hgDAF12 UAS-luciferase reporter, agonist luminescence; normalized to butyrate control; activation, % at 6.8 µM; hit rate 1.8% among 370,000;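 active = activation above a cutoff set at the mean of all screened compounds plus 3 SD, cut at about 10% in these data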
hcDAF-12 act: activators of H. contortus DAF-12 nuclear receptor; HEK293 hcDAF-12 lit1-tk-luc reporter, luminescence; 0% DMSO, 100% Δ7-dafachronic acid; activation, % at 6.8 µM; hit rate 1.4% among 370,000;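 active = activation above the mean of all tested compounds plus 3 SD, cut at about 5.5% in these data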
SMARCA2 activ: SMARCA2 function activation, primary screen | MG213 cells, MMTV-luciferase reporter, dexamethasone, overnight | activation, % at 9.1 µM | hit rate 1% among 370,000 | AID 652017; in the data active = activation above about 7.8%
LXRb hcDAF ctr: activates human LXR-beta, counter-screen for hcDAF-12 agonists | AID 743027 | shares compounds with hcDAF-12 act | activation, % at 6.8 µM | HEK293 Gal4-LXR tk-luc reporter, luminescence, 24 h; normalized: DMSO 0%, positive control 100% | 3,400 tested, under 10 active;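 active = mean percent activation of the reporter above a cutoff set as the average over tested compounds plus their standard deviation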
hcDAF12 ag: confirmation of H. contortus DAF-12 agonists; shares compounds with hcDAF-12 act; HEK293 hcDAF-12 lit1-tk-luc reporter, luminescence; % of Δ7-dafachronic acid response; activation, % at 6.8 µM; hit rate 61% among 3,400;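 active = mean activation across triplicate tests above the threshold derived from the earlier primary screen, cut at about 5.5% in these data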
A number is an active result; – = inactive; · = no result shown. The list is not random: actives were taken first. Their share in the collection is about 4.8%.

SMILES | DAX1 inh-1 | ssDAF-12 act | DAX1 inh-2 | hgDAF-12 ag | hcDAF-12 act | SMARCA2 activ | LXRb hcDAF ctr | hcDAF12 ag
Cc1ccc(S(=O)(=O)N2CCOCC2)cc1C(=O)Nc1nc2ccccc2[nH]1 | – | – | – | – | 7.9 | – | – | –
COc1ccc(NC(=O)c2ccc3ccccc3n2)cc1S(=O)(=O)N1CCCCC1 | – | – | – | – | 8.9 | – | – | –
Cc1ccc(-c2nnn3c2nc(NC(C)C)c2ccccc23)cc1 | – | – | – | – | 6.8 | – | – | –
O=C(Cc1ccc(Cl)c(Cl)c1)Nc1ccc(S(=O)(=O)Nc2ccon2)cc1 | · | – | – | – | – | – | · | ·
COC(=O)[C@]12C[C@H](CC(=O)NCc3cccs3)C(=O)N(Cc3ccco3)C1=C[C@H](C(C)(C)C)O[C@@H]2C | · | – | – | – | – | – | · | ·
CCCC[C@H]1C2CC(OC(=O)Nc3cc(C)cc(C)c3)C(C2)[C@H]2CCCCN21 (some centres not stated) | · | – | – | – | – | – | · | ·
Cc1cc(C)n2nc(-c3ccc(Cl)cc3)cc2n1 | – | 1.9 | – | 11.1 | 13.1 | – | – | 12.4
CCc1ccc2oc(-c3cc(N)ccc3Cl)nc2c1 | – | 1.3 | – | – | 14 | – | – | 9.8
COc1ccc(C(=O)OCC(=O)c2ccc[nH]2)c(OC)c1 | – | – | – | – | 6.7 | – | – | –
CC(=O)c1sc(Nc2nc3cc4c(cc3s2)OCO4)nc1C | – | – | – | – | – | – | · | ·
Cc1ccc(S(=O)(=O)NCCCCCCNS(=O)(=O)c2ccc(C)cc2)cc1 | – | – | – | – | – | – | · | ·
CCOc1ccccc1C(=O)NCC(=O)Nc1ccc(-c2ccccc2)cc1 | – | – | – | – | 6.6 | – | – | –
O=S(=O)(Nc1nc2ccccc2nc1N1CCN(c2ccccc2)CC1)c1ccc(F)cc1 | – | – | – | – | 8.3 | – | – | –
Cc1ccccc1Nc1n[nH]c(C)c1[N+](=O)[O-] | – | – | – | – | 9.0 | – | – | –
O=C(Nc1ccccn1)c1ccco1 | – | – | – | – | 8.5 | – | – | –
COC(=O)[C@]12C[C@H](CC(=O)N3CCN(C(=O)C4CC4)CC3)C(=O)N(CCC3=CCCCC3)C1=C[C@H](C1CCCC1)O[C@@H]2C | · | – | – | – | – | – | · | ·
Oc1ccccc1-c1cc(-c2ccco2)[nH]n1 | – | – | – | 11.7 | 7.6 | – | – | 9.2
Cc1ccc(NC(=O)c2ccc(NCCN)c([N+](=O)[O-])c2)cc1 | – | – | – | – | 7.1 | – | – | –
CC(/C=N/N1CCN(c2ccccn2)CC1)=C\c1ccccc1 | – | – | – | – | 6.7 | – | – | –
CC(=O)Nc1cccc(NC(=S)Nc2cccc3ccccc23)c1 | – | 0.9 | – | – | 7.6 | – | – | –
CC(C)C[C@H](NC(=O)N1CCOCC1)C(=O)N1CCC[C@H]1C(=O)NCc1ccccc1 | · | – | – | – | – | – | · | ·
O=S1(=O)c2ccc(N3CCN(Cc4ccccc4F)CC3)cc2Oc2ccccc2CN1Cc1cn(Cc2cccc(C(F)(F)F)c2)nn1 | · | – | – | – | – | – | · | ·
CCCC(=O)Nc1ccc(-c2nc3cc(C)ccc3o2)cc1 | – | 1.7 | 3.9 | 13.3 | 12.4 | – | – | 8.4
O=C(NC1CCCCN(Cc2ccc(Cl)cc2)C1=O)c1cccc([N+](=O)[O-])c1 (configuration not stated) | · | – | – | – | – | – | · | ·
O=C1C(NC(=O)N2c3ccccc3C=Cc3ccccc32)CCCCN1Cc1cccc(Cl)c1 (configuration not stated) | · | – | – | – | – | – | · | ·
SMILES | DAX1 inh-1 | ssDAF-12 act | DAX1 inh-2 | hgDAF-12 ag | hcDAF-12 act | SMARCA2 activ | LXRb hcDAF ctr | hcDAF12 ag
c1ccc(-c2ccc(-c3ccccn3)nn2)nc1 | · | – | – | – | 6.9 | – | – | 8.7
COc1ccc(C(c2c(C)[nH]n(-c3ccccc3)c2=O)c2c(C)[nH]n(-c3ccccc3)c2=O)cc1OC | – | – | – | – | 7.5 | – | – | –
COc1ccccc1NC(=S)NC(=O)CCc1ccccc1 | – | – | – | – | – | – | · | ·
C/C(C=NNC(=O)CSc1nc2ccccc2n1C)=C\c1ccccc1 | · | – | – | – | – | – | · | ·
Cc1nc(SCC(=O)Nc2ccc(OCc3ccccc3)cc2)n[nH]1 | – | – | – | – | – | – | · | ·
FC(F)(F)c1nc2cc3nc4ccccc4[nH]c3cc2n1 | – | – | – | – | 7.6 | – | – | –
Cc1ccc(S(=O)(=O)N2CCN(CC(=O)NCC3(N4CCOCC4)CCCCC3)CC2)cc1 | – | – | – | – | – | – | · | ·
CC(C)C(=O)Nc1cccc(-c2cn3ccsc3n2)c1 | – | – | – | – | – | – | · | ·
CCOC(=O)[C@@]12CCC3=C1N(CCC3)C(=O)[C@H](CC(=O)NCCCCc1ccccc1)C2 | · | – | – | – | – | – | · | ·
CC(C)(C)NC(=O)COc1ccc(CNCCc2ccccc2)cc1 | – | – | – | – | – | – | · | ·
COc1ccc(NC(=O)/C=C/c2ccccc2)cn1 | – | – | – | 12 | 8.5 | – | – | 6.5
COc1ccc(C(OCC(O)CN2CCC(O)CC2)c2ccc(OC)cc2)cc1 (configuration not stated) | – | – | – | – | 10.2 | – | – | –
COC(=O)[C@]12C[C@H](CC(=O)N3CCCC3)C(=O)N(Cc3ccc(Cl)cc3Cl)C1=C[C@H](COCc1ccccc1)O[C@@H]2C | · | – | – | – | – | – | · | ·
Cc1occc1C(=O)N=Nc1c(O)n(C)c2ccccc12 | – | 1.0 | – | 17 | 15 | – | – | 15
O=C(N/N=C/C(Cl)=C/c1ccccc1)c1ccccc1F | – | – | – | – | – | – | · | ·
O=C(Cn1cnc2ccccc2c1=O)N1CCCCC1 | · | – | – | – | – | – | · | ·
C[C@@H]1CC(=O)NN=C1c1ccc(NN=C(C#N)C#N)cc1 | · | – | – | – | – | – | · | ·
Cc1ccc(Nc2nc(CSc3nnc(-c4ccccc4C)n3C)cs2)cc1 | – | – | – | – | 6.8 | – | – | –
Nc1ccc(S(N)(=O)=O)cc1 | – | – | – | – | – | – | · | ·
COc1ccc(C(=O)CSc2nc(C)cc(=O)[nH]2)cc1 | – | – | – | – | – | – | · | ·
